Data on 19 compounds can be found in the supplement of paper PMC9794691.

Structures are written as SMILES.

For the assay, the system named is PC9. Briefly: area under confluence curve of compound monotherapy; compare to DMSO control AUC of the same experiment (AUC (confluence x time, arbitrary)). How it is done: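 compare to DMSO control AUC of the same experiment; Monotherapy arm of the osimertinib DTP screen: EGFR-mutant NSCLC cells were treated with the test compound alone at a fixed dose (highest dose with <50% inhibition of parental cells, or 1 uM), then switched to drug-free medium at the DTP stage. IncuCyte confluence was tracked and AUC computed in Prism. AUC scale depends on experiment duration, so each row carries the same-experiment DMSO control AUC (monotherapy activity = DMSO AUC minus monotherapy AUC). The monotherapy value is shared between screen formats.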

The mark [1] stands for this setting: 10 nM, DMSO control AUC in same experiment: 21341.
[2] abbreviates: 1000 nM, DMSO control AUC in same experiment: 20567.
Setting [3] is: 1000 nM, DMSO control AUC in same experiment: 22064.
Setting [4] is: 1000 nM, DMSO control AUC in same experiment: 30604.

As to `Cn1cc(CNCC2CCN(c3ncc(C(=O)NO)cn3)CC2)c2ccccc21` [Quisinostat], the “area under confluence curve” value runs as follows: under setting [1], 17400; (10 nM, DMSO control AUC in same experiment: 27958) 20800; (10 nM, DMSO control AUC in same experiment: 30002) 29800.
`CC(=O)Nc1cccc(-n2c(=O)n(C3CC3)c(=O)c3c(Nc4ccc(I)cc4F)n(C)c(=O)c(C)c32)c1` [Trametinib]: the “area under confluence curve” value came out at 20400 under setting [1] and 49600 (10 nM, DMSO control AUC in same experiment: 49189).
For the compound `CCN1CCN(Cc2ccc(Nc3ncc(F)c(-c4cc(F)c5nc(C)n(C(C)C)c5c4)n3)nc2)CC1` [Abemaciclib], the “area under confluence curve” value (100 nM, DMSO control AUC in same experiment: 28684) amounted to 28400; the “area under confluence curve” value (100 nM, DMSO control AUC in same experiment: 30578) was determined as 29700; the “area under confluence curve” value (100 nM, DMSO control AUC in same experiment: 88996) turned out to be 88400.
Turning to `COC[C@H]1Cn2cc(-c3nc(Nc4ccnn4C)ncc3C)nc2C(=O)N1Cc1ccc(F)c(F)c1`, the “area under confluence curve” value runs as follows: (100 nM, DMSO control AUC in same experiment: 31219) 30900; (100 nM, DMSO control AUC in same experiment: 49189) 46200.
On to `O=C(NC[C@H](O)CN1CCc2ccccc2C1)c1ccnc(NC2CCC2)c1`, for which, for the setting “100 nM, DMSO control AUC in same experiment: 44384”, the “area under confluence curve” value was 43300.
In the case of `COc1nnc2ccc(N3CCC(c4ccc(OCCN5CCN(C)C(=O)[C@H]5C)cc4)CC3)nn12`, the “area under confluence curve” value by setting is: (300 nM, DMSO control AUC in same experiment: 19076) 19200; (300 nM, DMSO control AUC in same experiment: 21594) 20500; (300 nM, DMSO control AUC in same experiment: 31840) 31700; (300 nM, DMSO control AUC in same experiment: 44384) 39700.
Take `CN(C)CCCOc1ccc(-c2ccc3ncc4c(c3c2)n(C2CCOCC2)c(=O)n4C)cn1`: the “area under confluence curve” value runs as follows: (300 nM, DMSO control AUC in same experiment: 22064) 22000; (300 nM, DMSO control AUC in same experiment: 29563) 30100; (300 nM, DMSO control AUC in same experiment: 30604) 30300.
Regarding `Cc1c[nH]c2nc(Nc3ccc(N4CCN(C)CC4)c(F)c3)nc(-c3cccc(CC#N)c3)c12`, the “area under confluence curve” value came to 21400 (300 nM, DMSO control AUC in same experiment: 28684); 29700 (300 nM, DMSO control AUC in same experiment: 30008); 33700 (300 nM, DMSO control AUC in same experiment: 43316).
As for `Cn1cnc2c(F)c(Nc3ccc(Br)cc3Cl)c(C(=O)NOCCO)cc21` [Selumetinib], the “area under confluence curve” value (300 nM, DMSO control AUC in same experiment: 49189) worked out at 49700.
For `CN(C)C(=O)c1cc2cnc(Nc3ccc(N4CCNCC4)cn3)nc2n1C1CCCC1` [Ribociclib], for the setting “300 nM, DMSO control AUC in same experiment: 88996”, the “area under confluence curve” value came out at 88200.
In the case of `Cc1nc(N2CCC3(CC2)CO[C@@H](C)[C@H]3N)c(CO)nc1-c1cccc(Cl)c1Cl`, the “area under confluence curve” value reads like this: under setting [2], 20500; (1000 nM, DMSO control AUC in same experiment: 21678) 22100.
`Cc1cccc(-c2[nH]c(C(C)(C)C)nc2-c2ccc3nccnc3c2)n1`: the “area under confluence curve” value by setting is: under setting [2], 20400; under setting [3], 21700.
Regarding `O=C(c1cc(Cc2n[nH]c(=O)c3ccccc23)ccc1F)N1CCN(C(=O)C2CC2)CC1` [Olaparib], the “area under confluence curve” value was 20000 under setting [3] and 30200 under setting [4].
As to `C[C@@H]1COCCN1c1cc(C2([S@](C)(=N)=O)CC2)nc(-c2cc[nH]c3nccc2-3)n1`, the “area under confluence curve” value reads like this: under setting [3], 21700; under setting [4], 30800.
For the compound `CN1CCN(c2nc(C3=C(c4c[nH]c5ccccc45)C(=O)NC3=O)c3ccccc3n2)CC1` [Sotrastaurin], the “area under confluence curve” value (1000 nM, DMSO control AUC in same experiment: 27958) worked out at 27000.
Consider `C[C@@H](Nc1cc(F)cc(F)c1)c1cc(C(=O)N(C)C)cc2c(=O)cc(N3CCOCC3)oc12`, for which the “area under confluence curve” value came to 28100 (1000 nM, DMSO control AUC in same experiment: 28684); 29100 (1000 nM, DMSO control AUC in same experiment: 30578); 28800 (1000 nM, DMSO control AUC in same experiment: 30580); 42700 (1000 nM, DMSO control AUC in same experiment: 43316).
With `CS(=O)(=O)CCNCc1ccc(-c2ccc3ncnc(Nc4ccc(OCc5cccc(F)c5)c(Cl)c4)c3c2)o1` [Lapatinib], the “area under confluence curve” value (1000 nM, DMSO control AUC in same experiment: 29345) came out at 20900.
With `CN(C)C/C=C/C(=O)Nc1ccc(C(=O)Nc2cccc(Nc3ncc(Cl)c(-c4c[nH]c5ccccc45)n3)c2)cc1`, the “area under confluence curve” value (1000 nM, DMSO control AUC in same experiment: 31219) came to 31000.
For the compound `O=C(CCCCCCC(=O)Nc1ccccc1)NO` [Vorinostat], the “area under confluence curve” value (1000 nM, DMSO control AUC in same experiment: 31239) is 29400 and the “area under confluence curve” value (1000 nM, DMSO control AUC in same experiment: 48219) was 47800.
